# Experimental data from PubChem BioAssay (EPA / NIEHS).
# Inconclusive results are not listed. Calls of active or inactive are those of the source. The calls were made as follows, unless noted: active = hit-call score of the fitted dose curve at least 0.9, where 1 is the maximum; inactive = score below 0.9.
# Assays:
# [1] = read-out: Interleukin-8 (IL8), CXCL8 (gene 3576); test: BSK_3C_IL8: BioMAP Diversity Plus: 3C Assay for Interleukin-8 (IL8) Biomarker Activity (AID 2283020); conditions: primary human endothelial cells (HUVEC); actives raise or lower the signal
# Outline: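 Endothelial primary cells of human umbilical vein origin are dosed with chemical; after 24 h the IL-8 biomarker is measured by ELISA, and concentration–response is fitted in both directions versus DMSO.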
# [2] = read-out: Monokine induced gamma interferon (MIG), CXCL9 (gene 4283); test: BSK_3C_MIG: BioMAP Diversity Plus: 3C Assay for Monokine induced gamma interferon (MIG) Biomarker Activity (AID 2283021); conditions: primary human endothelial cells (HUVEC); actives raise or lower the signal
# Outline: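 Endothelial primary cells (human umbilical vein) are dosed with test chemical in the 3C system. MIG levels are measured by ELISA at 24 h and fitted in both directions relative to DMSO.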
# [3] = BSK_3C_SRB: Viability Assessment in the BioMAP Diversity Plus: 3C Assay (AID 2283023); conditions: primary human endothelial cells (HUVEC);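 also: fitted both ways against DMSO so a hit may be signal rise or drop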
# Outline: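 Primary human umbilical vein endothelial cells in the 3C system were read 24 h after compound dosing. Total protein was stained with 0.1% sulforhodamine B after 10% TCA fixation and read at 560 nm, with bidirectional fitting against DMSO as baseline.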
# [4] = BSK_3C_Vis: BioMAP Diversity Plus: 3C Assay for Morphology Visualization (AID 2283025); conditions: primary human endothelial cells (HUVEC);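 also: fitted both ways so gain or loss versus DMSO counts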
# Outline: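 Morphology read by light microscopy serves as a background control for the multiplexed 3C assay in human umbilical vein endothelial cells, taken 24 h after dosing, with DMSO as the negative control and bidirectional curve fitting.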
# [5] = BSK_4H_SRB: Viability Assessment in the BioMAP Diversity Plus: 4H Assay (AID 2283027); conditions: primary human endothelial cells (HUVEC);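 also: cells exposed to compound for 24 h before staining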;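 as to AC50: curves fitted both ways versus DMSO so AC50 may be loss or gain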
# Outline: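 Cytotoxicity readout: sulforhodamine B (0.1%) staining of total protein after 10% TCA fixation, measured at 560 nm in human umbilical vein endothelium at 24 h. DMSO set the baseline; fitting was bidirectional.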
# [6] = BSK_BE3C_SRB: Viability Assessment in the BioMAP Diversity Plus: BE3C Assay (AID 2283028); conditions: primary human bronchial epithelial cells
# Outline: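 Human primary bronchial epithelial cells were exposed to test chemicals for 24 h. Total protein in parallel cultures was then measured by staining with 0.1% sulforhodamine B after 10% TCA fixation, with absorbance read at 560 nm. Activity was fitted bidirectionally against DMSO.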
# [7] = read-out: Thrombomodulin, THBD (gene 7056); test: BSK_3C_Thrombomodulin: BioMAP Diversity Plus: 3C Assay for Thrombomodulin Biomarker Activity (AID 2283029); conditions: primary human endothelial cells (HUVEC); actives raise or lower the signal
# Outline: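 Endothelial cells from umbilical vein are dosed with test chemical and incubated 24 h. Thrombomodulin is then quantified by ELISA, with DMSO serving as negative control and activity baseline.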
# [8] = biological target: human Vitamin D Receptor (VDR), VDR (gene 7421) (UniProt P11473); test: ATG_VDR_TRANS: Attagene TRANS-FACTORIAL HepG2 Assay for human Vitamin D Receptor (VDR) (AID 2283022; active = hit-call score of the fitted dose curve at least 0.9, where 1 is the maximum)
# Outline: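 HepG2 cells were transiently transfected with multiple GAL4-UAS reporter units, so signal reflects exogenous chimeric receptor-Gal4 activity. After 24 h compound exposure, reporter mRNA was measured by RT-PCR, fluorescent labelling and capillary electrophoresis, fitted for gain of signal versus DMSO.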
# human Vitamin D Receptor (VDR), VDR (gene 7421), sequence (P11473 whole entry, looked up, the tested form may be a part): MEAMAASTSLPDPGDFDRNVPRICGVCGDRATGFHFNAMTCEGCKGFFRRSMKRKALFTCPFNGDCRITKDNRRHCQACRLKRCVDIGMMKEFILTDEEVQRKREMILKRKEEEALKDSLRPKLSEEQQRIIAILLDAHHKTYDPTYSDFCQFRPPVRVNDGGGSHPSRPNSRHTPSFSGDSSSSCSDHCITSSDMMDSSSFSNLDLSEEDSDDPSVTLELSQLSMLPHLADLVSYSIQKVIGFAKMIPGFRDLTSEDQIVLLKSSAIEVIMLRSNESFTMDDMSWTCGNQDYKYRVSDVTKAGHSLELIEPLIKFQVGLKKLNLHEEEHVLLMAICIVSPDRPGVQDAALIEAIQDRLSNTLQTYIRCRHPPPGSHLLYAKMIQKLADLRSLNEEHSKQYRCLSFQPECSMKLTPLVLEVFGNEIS
smiles,measurement,setting,value
O=C(Cl)c1c(Cl)c(Cl)c(C(=O)Cl)c(Cl)c1Cl,outcome,[1],inactive
same,outcome,[2],inactive
same,outcome,[3],inactive
same,outcome,[4],inactive
same,outcome,[5],inactive
same,outcome,[6],inactive
same,outcome,[7],inactive
CCCCCCOc1ccc(N)cc1,outcome,[8],inactive
C1CNCCN1,outcome,[1],inactive
same,outcome,[2],inactive
same,outcome,[3],inactive
same,outcome,[4],inactive
same,outcome,[5],inactive
same,outcome,[6],inactive
same,outcome,[7],inactive
CCOC(=O)C1=NN(c2ccc(Cl)cc2Cl)C(C)(C(=O)OCC)C1 (centres undefined),outcome,[1],inactive
same,outcome,[2],inactive
same,AC50,[3],20 µM (active)
same,AC50,[4],37.5 µM (active)
same,AC50,[5],12.4 µM (active)
same,outcome,[6],inactive
same,outcome,[7],inactive
C=Cc1cccc(C)c1,outcome,[8],inactive
CCCC=C(C=O)CC,outcome,[8],inactive
COc1ccc(C(=O)c2ccccc2)c(O)c1,outcome,[1],inactive
same,outcome,[2],inactive
same,AC50,[3],4.55 µM (active)
same,outcome,[4],inactive
same,outcome,[5],inactive
same,outcome,[6],inactive
same,outcome,[7],inactive
CC(C)C(=O)OCCc1ccccc1,outcome,[1],inactive
same,outcome,[2],inactive
same,outcome,[3],inactive
same,outcome,[5],inactive
same,outcome,[6],inactive
same,outcome,[7],inactive
C=CCCCCCCCCC=O,outcome,[1],inactive
same,outcome,[2],inactive
same,outcome,[3],inactive
same,outcome,[4],inactive
same,outcome,[5],inactive
same,outcome,[6],inactive
same,outcome,[7],inactive
COCC(=O)O,outcome,[8],inactive
CC(c1cc(C(C)(C)C)cc(C(C)(C)C)c1O)c1cc(C(C)(C)C)cc(C(C)(C)C)c1O,outcome,[1],inactive
same,outcome,[2],inactive
same,outcome,[3],inactive
same,outcome,[4],inactive
same,outcome,[5],inactive
same,outcome,[6],inactive
same,outcome,[7],inactive
CCC1(C)C(=O)N(Cl)C(=O)N1Cl (centres undefined),outcome,[1],inactive
same,outcome,[2],inactive
same,outcome,[3],inactive
same,outcome,[4],inactive
same,outcome,[5],inactive
same,outcome,[6],inactive
same,outcome,[7],inactive
CCCCNS(=O)(=O)c1ccccc1,outcome,[8],inactive
CCCCCCCCCCCCC,outcome,[8],inactive
C=CC(=O)O[C@H]1C[C@@H]2CC[C@@]1(C)C2(C)C,outcome,[8],inactive
COC(C=C(C)CCC=C(C)C)OC,outcome,[8],inactive
CCOC(=O)[C@H](O)[C@@H](O)C(=O)OCC,outcome,[8],inactive
COc1cc(O)c(C(=O)c2ccccc2)cc1S(=O)(=O)O,outcome,[8],inactive
CC(=O)CCC1=C(C)CCCC1(C)C,outcome,[8],inactive
Nc1ccnc(=O)[nH]1,outcome,[8],inactive
CC(=O)OCCc1ccccc1,outcome,[8],inactive
CCCCCCCCCCCCc1ccc(O)cc1,outcome,[8],inactive
CC(C=O)c1ccccc1 (centres undefined),outcome,[8],inactive
O=S(=O)(O)c1ccc(Nc2nc(Nc3ccc(C=Cc4ccc(Nc5nc(Nc6ccc(S(=O)(=O)O)cc6)nc(N(CCO)CCO)n5)cc4S(=O)(=O)O)c(S(=O)(=O)O)c3)nc(N(CCO)CCO)n2)cc1,outcome,[8],inactive
CC1CCC(=O)C1=O (centres undefined),outcome,[8],inactive
CCCc1ccc(O)c(OC)c1,outcome,[8],inactive
Cc1c(C(=O)c2c[nH]n(C)c2=O)ccc(S(C)(=O)=O)c1C1=NOCC1,outcome,[8],inactive
O=C(O)/C=C/c1ccccc1,outcome,[8],inactive
Oc1ccc(-c2ccccc2)c(Cl)c1,outcome,[8],inactive
O=C(O)c1ccc2c(c1)C(=O)OC2=O,outcome,[8],inactive
O=C(O)C1CCC(C(=O)O)CC1 (centres undefined),outcome,[8],inactive
CCCC(CC)c1ccccc1 (centres undefined),outcome,[8],inactive
CC1=CCC2CC1C2(C)C (centres undefined),outcome,[8],inactive
CCC[Si](OC)(OC)OC,outcome,[8],inactive
CC1CC(=O)CC(C)(C)C1 (centres undefined),outcome,[8],inactive
[Cl][Sc]([Cl])[Cl],outcome,[8],inactive
CCCCCCCCCCCCCCCCCCOS(=O)(=O)O,AC50,[8],119 µM (active)
COc1nccnc1CC(C)C,outcome,[8],inactive
OCCCc1ccccc1,outcome,[8],inactive
CC(C)(CO)C(O)C(=O)NCCCO (centres undefined),outcome,[8],inactive
Nc1ccc(O)c([N+](=O)[O-])c1,outcome,[8],inactive
CC(=O)c1ccc(S(=O)(=O)NC(=O)NC2CCCCC2)cc1,outcome,[8],inactive
O=C1CCCCC1C1CCCCC1 (centres undefined),outcome,[8],inactive
Cn1ccnc1,outcome,[8],inactive
CCCCCC[C@@H](O)C/C=C\CCCCCCCC(=O)OCC(O)CO (some centres undefined),outcome,[8],inactive
C=C(C)C(=O)OCC(O)COc1ccc(C(C)(C)c2ccc(OCC(O)COC(=O)C(=C)C)cc2)cc1 (centres undefined),outcome,[8],inactive
CCCCC(CC)COC(=O)/C=C/c1ccc(OC)cc1 (centres undefined),outcome,[8],inactive
